Inconclusive results are not listed. Active and inactive are the calls of the source. The call rests on the fitted dose curve; in most records, active means well fitted inhibition curve with a large enough effect; inconclusive means small, poorly fitted or top-dose-only effect, or effect the other way; inactive means flat fitted curve, though single readings scatter.
On the % scale 0 is the no-effect control and ±100 the full control effect; potency means the concentration at half of the fitted maximal effect.

In the assay the target is Ubiquitin carboxyl-terminal hydrolase 2 (Homo sapiens) (UniProt O75604). Kind of assay: Ub-rhodamine 110 based assay for inhibitors Ubiquitin-specific Protease USP2a. Further: nearly all actives have a fitted effect of over 50% in size. The conditions noted are these: USP2a Ub-rhodamine110 cleavage, fluorescence; series mostly up to 38.3 µM; activity change, negative = inhibition: at the top concentration. A digest of the protocol: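 Kinetic fluorescence (485/531 nm) read each minute over 7 min after adding Ub-Rhod110 (150 nM final) to USP2a (5 nM final). The enzyme had 30 min RT exposure to compounds beforehand in Tris pH 8.0 buffer with CaCl2, CHAPS and beta-ME.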
Chain of Ubiquitin carboxyl-terminal hydrolase 2 (Homo sapiens) (O75604 whole entry, looked up): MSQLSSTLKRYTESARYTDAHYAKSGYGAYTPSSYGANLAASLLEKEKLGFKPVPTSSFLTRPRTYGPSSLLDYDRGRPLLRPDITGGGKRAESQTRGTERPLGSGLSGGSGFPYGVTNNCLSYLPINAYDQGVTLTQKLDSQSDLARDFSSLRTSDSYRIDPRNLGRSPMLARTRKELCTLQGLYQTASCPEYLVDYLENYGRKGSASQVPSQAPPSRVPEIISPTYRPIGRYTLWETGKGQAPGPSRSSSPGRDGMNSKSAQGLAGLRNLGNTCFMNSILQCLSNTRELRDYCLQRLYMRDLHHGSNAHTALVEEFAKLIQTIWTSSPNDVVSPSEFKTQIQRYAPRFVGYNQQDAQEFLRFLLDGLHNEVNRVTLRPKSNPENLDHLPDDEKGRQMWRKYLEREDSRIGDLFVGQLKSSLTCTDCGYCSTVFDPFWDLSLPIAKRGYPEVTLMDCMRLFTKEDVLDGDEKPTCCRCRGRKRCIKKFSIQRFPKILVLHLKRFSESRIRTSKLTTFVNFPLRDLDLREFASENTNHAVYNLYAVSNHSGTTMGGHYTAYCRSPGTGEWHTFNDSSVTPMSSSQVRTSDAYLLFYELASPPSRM
For the molecule `COC(=O)c1[nH]c2ccc(C)cc2c1NC(=O)CN1CCCc2ccccc21`, the “activity change, negative = inhibition” value was -15.7% (inactive). Take `Cc1cc(SCC(=O)Nc2ccccc2)nc(C)n1`: the “activity change, negative = inhibition” value is 4.59% (inactive). The same measure, in the same setting: for `Cc1ccc2[nH]c3c(c2c1)CN(C(=O)CN1CCSCC1)CC3` the value was 1.52% (inactive).

As to `CCOc1ccc(S(=O)(=O)N(CC(=O)O)c2ccccc2)cc1`, the “activity change, negative = inhibition” value is 3.71% (inactive). In the case of `CCOc1cc(/C=C2\C(=O)N(c3nc(-c4ccc(Br)cc4)cs3)N=C2c2ccccc2)ccc1O`, the Potency was 3.16 µM (active). For the molecule `CC1(C)CC(=O)C2=C(C1)NCN(CCCN1CCOCC1)C2`, the “activity change, negative = inhibition” value is 1.43% (inactive). Still for that read-out and setting: for `CCOC(=O)N1CCN(S(=O)(=O)c2ccc(C)cc2)C1c1ccc(OC)cc1` (configuration not stated) the value was -18.1% (inactive); for `c1ccc(-c2nc3nc4ccccc4nc3n2Cc2ccco2)cc1`, -15.9% (inactive); for `Cc1c(O)c(CN2CCCC2)cc2c3c(c(=O)oc12)CCC3`, 2.28% (inactive).

As to `CCCCCCCCCCOC(=O)Cn1c(COc2ccccc2)[n+](C)c2ccccc21`, the “activity change, negative = inhibition” value was -21.6% (inactive). The same measure, in the same setting: the same measure for `CCCOc1ccc(N2C(=O)CC(NCCc3ccc(S(N)(=O)=O)cc3)C2=O)cc1` (configuration not stated): -20.6% (inactive); for `COc1ccc(-c2csc(N3CCN(C(=O)c4ccco4)CC3)n2)cc1`: -9.11% (inactive). The same measure, in the same setting: for `CCCNC(=O)CS(=O)Cc1nc(-c2ccccc2C)oc1C` (configuration not stated) the value was -6.47% (inactive); for `Cc1cc(=O)oc(C)c1C(=O)NCCc1ccccc1`, -10.5% (inactive).

With `Cc1noc(NS(=O)(=O)c2ccc(N3CC(O)=C(c4ccccc4)C3=N)cc2)c1C`, the “activity change, negative = inhibition” value was -8.71% (inactive). The same measure, in the same setting: the same measure for `CC1CCCC(NC(=O)C2N(CCCN3CCCC3)C(=O)C3C(C(=O)Nc4ccc(Cl)cc4)C4C=CC32O4)C1C` (configuration not stated): -8.64% (inactive). As for `O=C(CSc1nnc(SCc2ccccc2)s1)N/N=C/c1c[nH]c2ccccc12`, the Potency is 10 µM (active).

The values are drawn from PubChem BioAssay AID493170 (National Center for Advancing Translational Sciences (NCATS), 2011).
